Rows were chosen to be rich in hits. Some 3.9% of all compounds tested hit in one or more screens of this group.
Peg3 promoter = Peg3 promoter activity inhibition; 360,000 compounds, 1.7% hits; HeLa PEG-Prom luciferase reporter, luminescence, overnight; inhibition, % at 20 µM;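 active means inhibition of at least 50% at 20 µM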
TWEAK-Fn14 inh = TWEAK-Fn14 signaling inhibition. TWEAK-stimulated Fn14 reporter cells, luciferase luminescence, 8 h. inhibition, % at 10 µM. 360,000 compounds, 2% hits. AID 1159606; in the data active means inhibition above about 50%
CF NFkB block = cystic fibrosis NF-kB activation inhibition; KKLEB NF-kB-GFP reporter, PAF-induced, GFP fluorescence overnight; inhibition, % at 5 µM; 360,000 compounds, 0.86% hits; AID 588850;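 active means at least 50% inhibition at 5 µM, scaled per plate between neutral and stimulator controls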;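 further: PAF is a Pseudomonas aeruginosa culture filtrate used as stimulus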
TROY signal inh = blocks TROY-dependent signaling in reporter cells | inhibition, % at 10 µM | Q293 LMP1-TROYcd NF-kB luciferase reporter, 4 h | 360,000 compounds, 0.98% hits;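 active means compounds whose plate-normalised and pattern-corrected inhibition of the luciferase reporter signal at the single screening dose is 50% or more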
KKLEB tox = reduces viability of KKLEB cystic fibrosis airway cells | KKLEB CF airway cells viability, ATPlite luminescence, overnight; hits give low values; cells stimulated with P. aeruginosa culture filtrate | activity change (cytotoxicity), % at 5 µM | 360,000 compounds, 0.36% hits | AID 602141;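 active means corrected activity change at or below -50% at 5 µM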
HIF-2a block = inhibitors of HIF-2a; 786-0 RCC cells HIF-2a reporter, luciferase luminescence, overnight; inhibition, % at 18.8 µM; 360,000 compounds, 0.72% hits;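 active means inhibition of the luminescence signal of 40% or more relative to plate controls, in a single-dose primary screen at 18.75 µM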
Large screens that a line does not name were inactive.

CCn1c(C)cc(C=C2C(=O)c3ccccc3C2=O)c1C	TWEAK-Fn14 inh 54
COc1ccc(Cc2nnc(N/N=C/c3ccc(Br)cc3)[nH]c2=O)cc1OC	none
N#CCCN1CCN(S(=O)(=O)c2ccc(S(=O)(=O)NCc3ccccc3)cc2)CC1	none
Cc1cc(N(C)C)ccc1N=Nc1ccc(N)cc1	none
CCCC1Cc2c(sc3nc(SC)nc(N)c23)CO1 (centres undefined)	TWEAK-Fn14 inh 68
CN1c2ccccc2C(C)(C)C12C=Nc1c(ccc3ccccc13)O2 (centres undefined)	TWEAK-Fn14 inh 71.4, TROY signal inh 70.5
COc1ccccc1CNc1nc(NCCOc2ccccc2Cl)c2sccc2n1	Peg3 promoter 59.6
COc1ccc2c(c1OC)CN1CCc3cc4c(cc3[C@@H]1[C@@H]2O)OCO4	none
CC(=O)c1c(C)[nH]c(C(=O)NCc2ccccc2Cl)c1C	none
CC(C)c1ccc(NC(=O)C(c2ccccc2)N2CC(=O)Nc3ccccc32)cc1 (centres undefined)	none
O=C(O)C(Oc1ccc(Cl)cc1)c1ccc(Cl)cc1 (centres undefined)	none
N#CCSc1nc2ccccc2c2nc3ccccc3n12	TWEAK-Fn14 inh 57
CN(C)CC(=O)N[C@@H]1C=C[C@@H](CC(=O)NCCN2CCCCC2)O[C@@H]1CO	none (no result: Peg3 promoter, TWEAK-Fn14 inh, CF NFkB block, TROY signal inh, KKLEB tox)
CCCn1nc([N+](=O)[O-])c(C(C#N)c2nc3ccccc3o2)c(Cl)c1=O (centres undefined)	TROY signal inh 57.3
CC(OC(=O)c1ccc(NC(=O)CC#N)cc1)C(=O)NC(c1ccccc1)c1ccccc1 (centres undefined)	none
Cc1cccc(-n2c(C)cc(C=C3C(=O)c4ccccc4C3=O)c2C)c1	TWEAK-Fn14 inh 92, TROY signal inh 80
O=C(CCl)c1ccc(Cc2ncc(C(F)(F)F)cc2Cl)s1	Peg3 promoter 61
CN(C)CCCN=Cc1c(O)n(Cc2ccccc2)c(=O)c2ccccc12	none
CCOc1ccc2nc(NC(=O)CS(=O)(=O)c3ccc(C)cc3)sc2c1	none
O=C(Nc1nc(-c2ccccc2)cs1)c1ccc2c(=O)n3c(nc2c1)CCCCC3	Peg3 promoter 74, TWEAK-Fn14 inh 106, TROY signal inh 71
COc1ccc(NC(=O)CN(C)C(=O)CCc2ccccc2)cc1	none
NC(=S)n1[nH]c(-c2ccc([N+](=O)[O-])cc2)c(N=Nc2ccccc2[N+](=O)[O-])c1=O	none
O=C(CSc1ccc(Cl)cc1)Nc1cccc(-c2nc3ccccc3[nH]2)c1	Peg3 promoter 51.2
CCC(C)Nc1nc(OC(C(F)(F)F)C(F)(F)F)nc(OC(C(F)(F)F)C(F)(F)F)n1 (centres undefined)	none
NC(=O)C1CCN(CC(O)COc2ccc(-c3ccccc3)cc2)CC1 (centres undefined)	TWEAK-Fn14 inh 107
O=C(Nc1ccc(OC(F)(F)F)cc1)NC1CCC(Oc2ccc(C(=O)O)cc2)CC1 (centres undefined)	none
CN1CCN(CCCNC(=O)c2ccc3c(Cl)c4c(nc3c2)CCCC4)CC1	Peg3 promoter 87
CCOC(=O)c1c(CSC(=N)N)n(-c2ccc(C)cc2)c2cc(Br)c(OC(C)=O)cc12	Peg3 promoter 53.9, TWEAK-Fn14 inh 91.9
CCOC(=O)c1c(NC(=O)CSc2nnc(-c3c[nH]c4ccccc34)n2CCOC)sc2c1CCCCC2	TWEAK-Fn14 inh 53
CCN1CCN(CCCNC(=O)c2ccc3c(c2)NC(=O)/C(=C\c2cccc(C)c2)S3)CC1	Peg3 promoter 107
Cc1ccc(-n2c(O)c(/C=N/Nc3ccc(S(=O)(=O)N4CCOCC4)cc3[N+](=O)[O-])c3ccccc3c2=O)c(C)c1	TWEAK-Fn14 inh 82.4
CCOC(=O)CN1C(=O)c2ccccc2C1=O	none
C[C@@H]1CCCCO[C@@H](CN(C)CC2CCCCC2)[C@@H](C)CN([C@H](C)CO)C(=O)c2cc(NS(=O)(=O)c3ccc(Cl)cc3)ccc2O1	Peg3 promoter 90
O=C(NCCOc1ccc(F)cc1)c1ccccc1SCc1ccccc1	Peg3 promoter 60.3
O=C1CC(c2ccccc2)CC(O)=C1C=NCCc1ccccc1 (centres undefined)	none
Cc1c(Cl)cccc1Nc1n[nH]c(=S)s1	Peg3 promoter 101.1
COc1ccc(-n2ncc3c(NCCN4CCOCC4)ncnc32)cc1	TWEAK-Fn14 inh 59, TROY signal inh 53
O=C(NCCN1CCOCC1)c1ccc(Cl)c(S(=O)(=O)N2CCCCCC2)c1	TWEAK-Fn14 inh 66 (no result: TROY signal inh)
O=C(c1ccco1)N1CCN(c2nc(C(F)(F)F)nc3c2nnn3Cc2ccccc2)CC1	TWEAK-Fn14 inh 55, TROY signal inh 53
CN1N=C(C(C)(C)C)CSC1=Nc1ccc(F)cc1	TWEAK-Fn14 inh 66.4
COc1ccc(-n2c(SCC#N)nc3c(sc(=S)n3-c3ccccc3)c2=O)c(OC)c1	none
Nc1ccc(C(=O)OCC(=O)N2CCc3ccccc3C2)cc1[N+](=O)[O-]	none
O=C(O)c1ccccc1C(c1ccccc1)c1ccccc1O (centres undefined)	none
Fc1c(F)c(C(F)(F)F)c(F)c(F)c1N/N=C\c1cccs1	TWEAK-Fn14 inh 60
COC(=O)C1=C(C)NC(=O)/C1=C\c1ccco1	none
CN1C(=O)Cc2cc(S(=O)(=O)N3CCN(c4ccccc4F)CC3)ccc21	none
COc1ccc(-n2sc3ccccc3c2=O)cc1	CF NFkB block 63.4
CCCCOc1ccc(Br)cc1CSC(=N)N	Peg3 promoter 105
Cc1cccnc1NC(=O)Nc1cccc2ccccc12	TWEAK-Fn14 inh 56, TROY signal inh 66
O=C(Nc1ccc(C(=O)O)cc1)/C(=C\C=C\c1ccccc1)NC(=O)c1ccc(Br)cc1	none
N#CC1=C(N)NC(SCc2ccc(Cl)cc2)=C(C#N)C12CCCCC2	none
N#CCSc1nc2cc(C(=O)N3CCC(C(N)=O)CC3)ccc2c2nc3ccccc3n12	CF NFkB block 68
COc1cc2c(cc1NC(=O)c1ccccc1-c1ccccc1C(=O)O)-c1ccccc1C2	none
COc1ccccc1OCCC(=O)OCC(=O)Nc1cccc(Br)c1	none
CC1(C)CC(=O)N(c2ccc(Cl)c(Cl)c2)C(=O)C1	none
O=C(NCCc1c[nH]c2ccccc12)C(=O)c1c[nH]c2ccccc12	none
CC[N+]1=C(C)C(C)(C)c2cc(C)ccc21	TWEAK-Fn14 inh 69
Cc1cc(-c2csc(NC(=O)c3ccc(=O)[nH]c3)n2)c(C)n1Cc1ccco1	TWEAK-Fn14 inh 58.3
CCCCOc1ccc(-c2cnc3ccccc3n2)cc1	TWEAK-Fn14 inh 79.0, TROY signal inh 51.7
O=C1C(=O)N(Cc2cccnc2)C(c2cccc(F)c2)/C1=C(/O)c1ccc2c(c1)OCO2 (centres undefined)	none
CC(C)c1ccc(CNc2nc(NCC3CC3)nc3ccsc23)cc1	Peg3 promoter 53.9
CCOC(=O)c1sc(N(Cc2ccccc2)C(=O)COC(=O)c2ccc(O)cc2)nc1C	TWEAK-Fn14 inh 71.2

Assay outcomes (PubChem BioAssay)
